# Compounds with a hit are over-represented: about 4.2% of the library has one in this group of screens.
# RecA splice inh: Mtb RecA intein splicing inhibition. P9WHJ3. cell-free RecA intein splicing, fluorescence. inhibition, % (test concentration not listed). 290,000 tested, 0.75% active. AID 2221; in the data active means inhibition above about 30%;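 further: 0% = vehicle wells and 100% = reference inhibitor control wells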
# Target sequence (P9WHJ3 whole entry, looked up, canonical isoform): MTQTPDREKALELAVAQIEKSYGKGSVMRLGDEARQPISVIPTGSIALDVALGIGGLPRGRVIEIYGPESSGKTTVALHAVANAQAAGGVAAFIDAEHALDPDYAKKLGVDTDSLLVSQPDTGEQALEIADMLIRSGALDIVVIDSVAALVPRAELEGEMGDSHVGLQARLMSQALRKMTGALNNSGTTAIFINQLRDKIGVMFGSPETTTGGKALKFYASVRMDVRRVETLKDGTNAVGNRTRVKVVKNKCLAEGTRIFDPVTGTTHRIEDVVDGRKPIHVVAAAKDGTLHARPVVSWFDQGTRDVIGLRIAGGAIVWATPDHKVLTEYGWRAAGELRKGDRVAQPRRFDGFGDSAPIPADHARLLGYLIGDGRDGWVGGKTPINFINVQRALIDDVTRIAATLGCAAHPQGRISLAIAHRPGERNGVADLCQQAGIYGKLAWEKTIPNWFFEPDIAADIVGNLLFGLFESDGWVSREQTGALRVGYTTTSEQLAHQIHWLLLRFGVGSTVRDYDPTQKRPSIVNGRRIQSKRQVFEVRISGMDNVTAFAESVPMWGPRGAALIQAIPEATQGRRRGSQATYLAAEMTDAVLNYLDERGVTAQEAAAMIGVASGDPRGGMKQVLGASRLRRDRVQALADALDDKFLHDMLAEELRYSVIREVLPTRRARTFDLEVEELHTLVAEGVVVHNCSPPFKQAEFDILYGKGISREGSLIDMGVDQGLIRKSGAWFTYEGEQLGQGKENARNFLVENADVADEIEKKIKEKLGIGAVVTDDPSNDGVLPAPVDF
# Mtb betalactam: beta-lactam sensitization of Mtb H37Rv. M. tuberculosis H37Rv growth with meropenem, percent inhibition. inhibition, % at 25 µM. 330,000 tested, 0.27% active; call rule not given here;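 further: growth measured after seven days incubation then overnight dye step; 0% = bacteria only wells and 100% = bacteria with antibiotic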
# GDH-TPI counter-1: GDH-TPI coupled enzyme inhibition counter-screen. inhibition, % at 4.8 µM. 360,000 tested, 1.2% active. GDH-TPI coupled enzyme counterscreen, NADH absorbance. AID 588335;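 further: 0% = DMSO wells and 100% = wells lacking the enzyme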
# Mtb FBA inh: inhibitors of M. tuberculosis fructose-bisphosphate aldolase; P9WQA3; purified M. tuberculosis FBA, fluorescence read-out; inhibition, % at 1 µM; 360,000 tested, 2.3% active; in the data active means inhibition above about 27%;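 further: 0% = vehicle and 100% = reference inhibitor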
# CCHF vOTU inh: CCHFV vOTU protease inhibition; Pep-AMC fluorescence; inhibition, % at 11.5 µM; 370,000 tested, 0.55% active; AID 651958; further: 0% = vehicle wells with enzyme and 100% = no enzyme wells
# Mtb FBA confirm: confirmation of M. tuberculosis fructose-bisphosphate aldolase inhibitors | shares compounds with Mtb FBA inh | purified M. tuberculosis FBA, fluorescence read-out | inhibition, % at 1 µM | 5,600 tested, 78% active; in the data active means inhibition above about 27%;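 further: 0% = vehicle wells and 100% = reference inhibitor wells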
# GDH-TPI counter-2: counter-screen for M. tuberculosis FBA inhibitors: GDH-TPI coupled enzyme inhibition. shares compounds with Mtb FBA inh. GDH-TPI coupled enzyme counterscreen, fluorescence. inhibition, % at 1 µM. 5,600 tested, 81% active. AID 652141; in the data active means inhibition above about 10%
# GDH-TPI DR: counter-screen for M. tuberculosis FBA inhibitors: GDH-TPI dose response; IC50, µM; AID 652145; shares compounds with Mtb FBA inh; 170 tested, 79% active; GDH-TPI coupled enzyme assay, fluorescence, artifact counterscreen; call rule not given here
# Active calls of the source: *; i = inactive; nt = no result given; + = active, no number. Unless noted, no stated cut-off is given here; in the data, active means inhibition above about 30%; inactive means the rest.
SMILES,RecA splice inh,Mtb betalactam,GDH-TPI counter-1,Mtb FBA inh,CCHF vOTU inh,Mtb FBA confirm,GDH-TPI counter-2,others
Cc1[nH]nc2c1C(c1cccc(O)c1)C1=C(CC(C)(C)CC1=O)N2 (stereo not given),0,-14,9,33*,-28,17,14*,
CN1CCN(c2ccc(CNC(=O)C3(C)Cc4c(-c5ccc6c(c5)OCO6)ccnc4O3)cc2)CC1 (stereo not given),nt,nt,-13,33*,-4,121*,103*,
COc1ccc2c(c1)CN1CN(C3CCCC3)S(=O)(=O)CC21 (stereo not given),nt,nt,nt,nt,-5,nt,nt,
COc1cc(-c2c(C(C)=O)c(C)nc3c2C(=O)c2ccccc2-3)cc(OC)c1OC,1,nt,-1,4,-12,nt,nt,
Cn1nnnc1Sc1ncnc2scc(-c3ccc(Br)cc3)c12,nt,99,12,2,4,nt,nt,
Cc1ccc(Cc2c(C3CCCCC3)nc3c(C)cc(Br)cn23)cc1,nt,nt,nt,nt,21,nt,nt,
Cc1cc(=O)oc2cc(NC(=O)c3ccccc3OC(F)F)ccc12,-2,-1,17,53*,-35,70*,49*,
O=C(NCCc1c[nH]c2ccccc12)c1ccc(Sc2ccccc2Cl)c([N+](=O)[O-])c1,nt,nt,nt,nt,6,nt,nt,
CCC(C)(C)n1nnnc1C(C(C)C)N(Cc1cccnc1)Cc1ccco1 (stereo not given),2,-5,1,2,1,nt,nt,
C=C(O[C@H]1[C@H](O)CC=C(C(=O)O)[C@@H]1O)C(=O)O,nt,nt,nt,nt,-7,nt,nt,
CCOC(=O)c1[nH]c2ccc(OC)cc2c1NC(=O)CN1CCC2(CC1)OCCO2,-2,3,10,47*,-30,134*,104*,
COc1cc(C(c2c(C)[nH][nH]c2=O)c2c(C)[nH][nH]c2=O)ccc1OC(=O)c1cccc([N+](=O)[O-])c1,nt,3,4,7,4,nt,nt,
Cc1c(Cc2ccccc2)c(NCCCO)n2c(nc3ccccc32)c1C#N,-27,100,9,12,-3,nt,nt,
CCN1CCN(S(=O)(=O)c2ccc3c4c(cccc24)C(=O)N3CC)CC1,nt,4,1,29*,-59,158*,149*,
Cc1cccn2c(=O)c3cc(C#N)c(=N)n(CCCN4CCOCC4)c3nc12,-243,-17,2,62*,-81,+,+,
CCOC(=O)C1CCN(C(=O)CCc2c(C)nc3cc(-c4ccc(OC)cc4OC)nn3c2C)CC1,-3,43,1,50*,7,100*,68*,
CCCOc1c(Br)cc(C2C3=C(CCCC3=O)N(CC)C3=C2C(=O)CCC3)cc1OC,-88,-3,5,31*,-35,30*,35*,
CCOC(=O)Nc1ccc2nc(-c3cscn3)[nH]c2c1,nt,nt,19,28*,15,51*,38*,
COC(=O)c1[nH]c2ccc(Cl)cc2c1NC(=O)Oc1ccccc1,-8,10,8,66*,-42,9,-4,
Cc1c(/C=N\NC(=O)c2c[nH]c3ccccc23)cnn1C,-4,5,17,-2,17,nt,nt,
CCOc1ccc(-c2cc(C)[n+](CCO)c(-c3ccc(OCC)cc3)c2)cc1,-7,-3,28,63*,-89,67*,49*,
COc1ccc(C=C2SC(=S)N(CCCC(=O)Nc3ccc(C(=O)O)c(O)c3)C2=O)cc1OC,nt,nt,14,-12,22,nt,nt,
COc1ccc([C@H]2N[C@]3(CCCN(Cc4cccn4C)C3=O)[C@H]3C(=O)N(C)C(=O)[C@@H]23)cc1,nt,nt,-4,-5,-10,nt,nt,
O=C(COC(=O)c1cccc(S(=O)(=O)N2CCc3ccccc32)c1)Nc1ncc(Cl)cc1Cl,-1,3,1,-1,12,nt,nt,
Cc1ccc(-c2nc3ncccn3c2NC(=O)c2ccc(F)cc2)cc1,nt,nt,nt,nt,-20,nt,nt,
SMILES,RecA splice inh,Mtb betalactam,GDH-TPI counter-1,Mtb FBA inh,CCHF vOTU inh,Mtb FBA confirm,GDH-TPI counter-2,others
COc1ccc(-c2cc3nnc(-c4ccccc4)nc3s2)cc1,-3,6,3,9,-6,nt,nt,
Cc1c(C)c2ccc(O[C@@H]3O[C@H](CO)[C@H](O)[C@H](O)[C@H]3O)cc2oc1=O,-2,3,10,38*,6,53*,42*,
COc1ccc(CCNC(=O)COC(=O)c2ccco2)cc1OC,-4,-6,-11,-11,-3,nt,nt,
CCCCC(=O)Nc1cccc(-c2nc3ncccc3o2)c1,11,9,0,43*,-5,-1,-5,
CN(C)c1cccc(/C=C2\CC3(OC(=O)c4cccc(F)c4)CCCN2C3)c1 (stereo not given),nt,nt,nt,nt,22,nt,nt,
CC(C)OCCCNC(=O)c1c(N)n(CC2CCCO2)c2nc3ccccc3nc12 (stereo not given),i,17,5,49*,1,+,+,
CCOC(=O)c1c(-c2ccc(C)cc2)cn2ccccc12,6,13,12,89*,-30,106*,80*,
COc1ccc(CN(CCN2CCOCC2)C(=O)c2ccccc2C)cc1OC,nt,nt,nt,nt,-2,nt,nt,
COc1ccc(NC(=O)C2Cc3c(-c4ccc5c(c4)OCO5)ccnc3O2)cc1 (stereo not given),nt,nt,-1,46*,13,21,12*,
c1ccc(CCNCc2cccnc2)cc1,1,-6,3,0,6,nt,nt,
COc1cc2c(cc1NC(=O)CSc1nnc(-c3cccnc3)n1-c1ccc(Br)cc1)oc1ccccc12,nt,nt,nt,nt,5,nt,nt,
Cc1ccc2nc(-c3ccc(C#N)cc3)c(Cc3ccccc3C(F)(F)F)n2c1,nt,nt,nt,78*,0,29*,27*,
Cn1c(N)nc2nc(CCc3ccccc3)c(=O)[nH]c2c1=O,-165,8,4,60*,-65,8,2,
Cc1cc(O)c2c(C)c(CC(=O)N3C[C@H]4C[C@@H](C3)c3cccc(=O)n3C4)c(=O)oc2c1,-3,3,10,2,-6,nt,nt,
COCCCNC(=O)CSc1nnc(-c2cccnc2)n1C1CCCCC1,nt,nt,nt,nt,-6,nt,nt,
O=C(COc1ccc2c(c1)oc(=O)c1ccccc12)NCCN1CCOCC1,0,0,5,91*,-67,128*,105*,
O=C(CN1c2cccc3cccc(c23)S1(=O)=O)N1CCOCC1,3,-3,13,12,-21,nt,nt,
CCOc1cc(-c2nc3n(c(=O)c2C#N)CCS3)ccc1O,-1,6,7,-5,-5,nt,nt,
CCN(C(=O)COC(=O)c1cc(-c2cccs2)nc2ccccc12)C1CCS(=O)(=O)C1 (stereo not given),-23,-4,16,72*,-70,45*,45*,
CCN(CC)S(=O)(=O)c1ccc2nc(NC(=O)c3ccco3)sc2c1,-2,-2,19,23,8,nt,nt,
CCc1cccc(NC(=S)Nc2cccc3ccccc23)c1,7,-5,7,46*,-7,86*,77*,
Cc1ccc2nc3c(cc(C(=O)NCc4ccco4)c(=N)n3Cc3ccco3)c(=O)n2c1,-33,9,14,42*,-20,49*,36*,

# Screening results as filed in PubChem BioAssay.
